Source: PubChem BioAssay
FUS yeast rescue = FUS proteinopathy suppression in yeast; S. cerevisiae FUS-expressing, growth rescue, OD600, 24 h; 390,000 compounds, 0.24% hits; AID 1347120; Potency, µM (highest dose often 76.6 µM), hits mostly activators; further: nearly all actives have a fitted effect of over 55% in size
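Galactose (2%) drives FUS expression in yeast precultured in raffinose; seeding density OD 0.005. Test compounds incubated 24hr at 30C and 99% humidity before absorbance at 600 nm was measured.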
aSyn rescue = inhibitors of alpha-synuclein toxicity in yeast; Yeast expressing alpha-synuclein, growth rescue, BacTiter-Glo, 24 h; Potency, µM (doses to about 46.1 µM), most hits filed as activators; 370,000 compounds, 0.14% hits; AID 652106; further: nearly all actives have a fitted effect of over 65% in size
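Readout is rescue of growth in alpha-synuclein-expressing yeast, so inhibitors of toxicity appear as activators. Growth after 24 hr at 30 deg C in galactose medium is quantified by luminescence.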
Abeta yeast res = restores growth of yeast expressing A-beta42 peptide; yeast expressing A-beta42, growth rescue, OD600, 48 h; response scale: 0% DMSO, 100% iron-clioquinol control; Potency, µM (highest dose often 46.1 µM), most hits filed as activators; 410,000 compounds, 0.063% hits; AID 1347071; further: nearly all actives have a fitted effect of over 55% in size
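Yeast A-beta toxicity model in growth medium with pinned compounds, 48 h at 30 C; growth read as absorbance at 600 nm. Normalized to FeCl3/clioquinol equimolar mix (positive) and DMSO (negative).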
TDP-43 yeast inh = inhibitors of TDP-43 toxicity in yeast; TDP-43 expressing yeast growth rescue, BacTiter-Glo, 24 h; Potency, µM (doses to about 46.1 µM), most hits filed as activators; 410,000 compounds, 1.8% hits; further: nearly all actives have a fitted effect of over 50% in size
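Cell-based yeast growth screen: TDP-43 expression induced in galactose, inoculum OD600=0.02 after raffinose pregrowth to mid-log. Read-out BacTiter-Glo luminescence at 24 hr, 30 deg C; inhibition of toxicity seen as signal increase.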
PTAP TSG101 blk = blocks PTAP/TSG101 interaction to inhibit HIV-1 budding. Q99816. Fluorescence polarization, FITC-PTAP peptide / Tsg101 binding. Potency, µM (top dose mostly 115 µM), most hits filed as inhibitors. 340,000 tested, under 10 active. AID 493005; active means well fitted inhibition curve with a large enough effect in the main read-out, with a control signal flat, not every such curve was filed as active; inconclusive means small, poorly fitted or top-dose-only effect, or effect the other way, or a change in a side signal; inactive means no such curve, though single readings can be large or run the other way
Target sequence (Q99816 whole entry, looked up): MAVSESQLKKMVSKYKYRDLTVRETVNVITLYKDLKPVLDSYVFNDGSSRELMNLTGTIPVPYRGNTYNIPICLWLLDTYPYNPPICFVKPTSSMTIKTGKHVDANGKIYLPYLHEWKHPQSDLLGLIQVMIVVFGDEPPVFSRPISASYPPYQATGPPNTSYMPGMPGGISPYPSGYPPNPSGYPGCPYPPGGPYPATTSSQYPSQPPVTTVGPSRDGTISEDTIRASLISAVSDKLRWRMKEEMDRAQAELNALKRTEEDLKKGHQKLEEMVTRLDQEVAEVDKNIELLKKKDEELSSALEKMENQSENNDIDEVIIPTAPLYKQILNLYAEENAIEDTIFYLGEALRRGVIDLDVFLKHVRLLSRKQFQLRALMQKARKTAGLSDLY
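Tsg101 binding domain (10 uM final) was mixed with compound and a FITC-labeled PTAP peptide (50 nM final) in HEPES pH 7.5 buffer with NaCl, Tween 20, EDTA and TCEP; fluorescence polarization was read after 20 min at r.t.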
A number is an active result; n = inactive; u = inconclusive; x = no result shown; [ ] = dose if it differs, or a comment. Only some compounds are listed: those with a hit (about 2.1% of all), similar ones and a draw of the others. Unless noted, the call rests on the fitted dose curve; in most records, active means well fitted curve in the direction sought with a large enough effect; inconclusive means small, poorly fitted or top-dose-only effect, or another doubt; inactive means no such curve, though single readings can be large; an effect the other way counts as inactive or inconclusive.

SMILES	FUS yeast rescue	aSyn rescue	Abeta yeast res	TDP-43 yeast inh	PTAP TSG101 blk
Cc1ccccc1C(=O)Oc1ccc2ccc(O)cc2c1	n	n	n	18µM	n
CCCC(=O)N1N=C(c2ccccc2)CC1c1cn(C)c2ccccc12 (configuration not stated)	x	n	n	u	n
COc1ccc(N2CCN(C(=O)c3ccc(COc4ccc([N+](=O)[O-])cc4)o3)CC2)cc1	x	n	n	11µM	n
CCOc1cccc2sc(N3CCN(C(=O)C(C)(C)C)CC3)nc12	n	x	n	11µM	x
CC(C)c1ccc(NC(=O)CCNS(=O)(=O)c2ccc3c(c2)oc(=O)n3C)cc1	n	x	n	n	x
CC(=O)N1N=C(c2ccc(Br)cc2)CC1c1cn(C)c2ccccc12 (configuration not stated)	x	u	n	25µM	n
Cc1ccc(-c2csc(NC(=O)CSc3nc(C)cc(=O)[nH]3)n2)cc1	n	n	n	n	n
O=C(c1ccc(COc2c(F)c(F)c(F)c(F)c2F)o1)N1CCOCC1	n	n	n	n	n
O=C(O)/C=C/c1ccc([N+](=O)[O-])o1	n	n	n	10µM	n
Cc1cc(SCc2cc(=O)n3ccsc3n2)nc2ccccc12	n	n	n	11µM	n
O=C(/C=C/c1ccc(F)cc1)N1CCCc2ccccc21	n	n	n	18µM	n
O=C(COC(=O)c1cccc(Br)c1)NCCc1ccc(F)cc1	n	n	u	13µM	n
COc1cccc(Cn2c(C(C)n3c(-c4cnccn4)nc4ccccc43)nc3ccccc32)c1 (configuration not stated)	u	u	n	14µM	x
CCN1c2cc(C)ccc2-n2cccc2C12CCN(C(=O)Nc1cc(OC)c(OC)c(OC)c1)CC2	u	x	n	n	x
CN(c1ncnc(N)c1[N+](=O)[O-])C1CCCCC1	n	n	n	13µM	n
CCCCOc1ccc(C2OC34CCCCC3C(C#N)(C#N)C2(C#N)C(=N)O4)cc1 (configuration not stated)	n	n	n	n	u
Clc1ccc(-c2csc3ncnc(Sc4nnnn4-c4ccccc4)c23)cc1	x	n	x	x	x
O=[N+]([O-])c1cccc(N/N=C/c2cc([N+](=O)[O-])ccc2O)c1	n	n	n	n	n
Cc1ccc(CNc2nc3cc(-c4ccccc4C)sc3c(=O)n2C)c(C)c1	u	u	n	n	x
COc1ccc(CCNC(=O)C(C)n2nc(C)c3sc4ccccc4c3c2=O)c(OC)c1 (configuration not stated)	n	x	n	n	x
CCOc1cccc(-c2nnc3n2N=C(c2ccc(OC)cc2)CS3)c1	n	x	x	x	x
Cn1c(OCC2CCCO2)nc2cc(-c3ccccc3)sc2c1=O (configuration not stated)	n	n	n	35µM	x
COc1ccc(OC)c(-c2cc(C(=O)N3CCOCC3)no2)c1	n	n	n	n	n
COc1ccc(CNc2nc(NCc3ccc(OC)cc3)n(S(C)(=O)=O)n2)cc1	n	n	n	n	n
Cc1c(Cl)cccc1-n1ncc(C(=O)NCc2cccs2)c1C1CCN(C(=O)OC(C)(C)C)CC1	u	x	u	31.6µM	x
SMILES	FUS yeast rescue	aSyn rescue	Abeta yeast res	TDP-43 yeast inh	PTAP TSG101 blk
Cc1ccc(Cl)cc1NC(=O)Cn1c(=O)c(CNc2ccccc2)cc2cc3c(cc21)OCCO3	28.2µM	n	n	n	x
Cc1ccc(C)c(Nc2cc(C)nc(-c3ccccc3O)n2)c1	n	n	n	14µM	n
COc1cccc(CN2CCN(C(=O)c3oc4c(F)cccc4c3C)CC2=O)c1	n	n	n	20µM	n
COc1cc(OC)c(OC)cc1/C=C/c1ccc2ccccc2[n+]1C	x	n	x	x	x
O=[N+]([O-])c1ccc(N2CCCC2)cc1N1CCCC1	n	n	n	16µM	n
CCOCCc1nn2c(=O)cc(COC(=O)c3ccccc3Br)nc2s1	n	x	n	n	x
O=C(CSc1nc(O)cc(=O)n1-c1ccccc1)Nc1ccc(Br)cn1	28µM	n	n	x	n
COc1ccccc1-c1nn2c(C3COc4ccccc4O3)nnc2s1 (configuration not stated)	n	x	n	10µM	n
O=C(c1ccoc1)N1CCN(c2cc(-c3ccncc3)nc3cc(-c4cccc(Cl)c4)nn23)CC1	n	n	n	u	x
Cc1ccccc1N1C(=O)c2cccc3cccc(c23)C1=O	n	n	n	20µM	n
O=C1CSC(=S)N1c1cccc(O)c1	n	u	n	n	n
Cc1cc(Br)ccc1NC(=S)NCCc1ccccc1	n	n	11.2µM	u	n
CN(C(=O)c1ccc(Oc2ccc([N+](=O)[O-])cc2)cc1)C1CCCCC1	u	n	n	20µM	n
CCCCc1ccc(NC(=O)CSc2nnc3[nH]c(=O)cc(C)n23)cc1	n	x	n	n	x
CCN1CCN(C(=S)c2ccc(SC)cc2)CC1	n	n	n	n	n
O=C(NCCCOc1ccc([N+](=O)[O-])cc1Cl)OCc1ccccc1	x	u	n	16µM	n
c1ccc(Nc2scc(-c3ccccc3)[n+]2Cc2ccco2)cc1	n	n	n	20µM	n
Cc1ccc(C(=O)Nc2cccnc2Oc2ccc(Cl)cc2)cc1	n	n	n	n	n
CCC(CC)C(=O)Nc1cc(-c2cccc(C)c2)nn1-c1ccccc1	n	x	n	13µM	x
CCCN(C(=O)c1ccco1)c1nnc(-c2ccccc2C)s1	n	n	n	13µM	n
O=C(O)/C=C/c1cnn(-c2ccccc2)c1	n	n	n	35µM	n
COC(=O)[C@]12C[C@H](CC(=O)NCc3cccs3)C(=O)N(Cc3ccc(Cl)cc3Cl)C1=C[C@H](C(C)(C)C)O[C@@H]2C	n	x	x	x	x
CC(C)Cn1c(N)c(C(=O)COC(=O)c2c(O)c(Cl)cc(Cl)c2Cl)c(=O)n(C)c1=O	n	n	n	25.1µM	n
Cc1nc(CNS(=O)(=O)c2ccc3ccccc3c2)cs1	n	n	n	14µM	n
CCCC1CCC2(CC1)CCC2OC(=S)Nc1ccccc1OC (configuration not stated)	n	x	x	x	x
Nc1nc(-c2ccc(NC(=O)c3ccco3)cc2)cs1	n	n	n	n	n
CC1(C(=O)Nc2cccc(NS(C)(=O)=O)c2)Cc2c(-c3ccc(C(N)=O)cc3)ccnc2O1 (configuration not stated)	u	n	n	n	x
Cc1cc(C)c2c(CCl)cc(=O)oc2c1	n	n	n	7.1µM	n
